Measured values from PubChem BioAssay AID1508601 (ICCB-Longwood Screening Facility, Harvard Medical School, 2020).
About 85 (1%) of roughly 5,700 compounds were called active. Cut-off read from the data, not from the text of the source: active = p53-positive nuclei above about 36% (passing the limit was not always enough); inactive = the rest. For the sample, actives were picked, then their nearest neighbours and some compounds at random.

Assays:
[1] = nuclear p53 accumulation, HPV+ cells – imaging, p53-positive nuclei imaging, 24 h, 48 h (AID 1508601); conditions: 24/48 h
[2] = molecular target: Cellular tumor antigen p53 (Homo sapiens) (UniProt P04637); assay: as above; conditions: 24/48 h, stronger effect = higher value
[3] = measured here: cell number at 24 h, Library stock concentration: 80 uM
[4] = measured here: cell number at 24 h, Library stock concentration: 400 uM
[5] = measured here: cell number at 24 h, Library stock concentration: 2 mM
[6] = measured here: cell number at 24 h, Library stock concentration: 3.33 mM
[7] = measured here: cell number at 24 h, Library stock concentration: 10 mM
[8] = measured here: cell number at 48 h, Library stock concentration: 80 uM
[9] = measured here: cell number at 48 h, Library stock concentration: 400 uM
[10] = measured here: cell number at 48 h, Library stock concentration: 2 mM
[11] = measured here: cell number at 48 h, Library stock concentration: 3.33 mM
[12] = measured here: cell number at 48 h, Library stock concentration: 10 mM
[13] = Library stock concentration: 80 uM
[14] = Library stock concentration: 400 uM
[15] = Library stock concentration: 2 mM
[16] = Library stock concentration: 3.33 mM
[17] = Library stock concentration: 10 mM
[18] = measured here: p53 positive nuclei at 24 h, Library stock concentration: 80 uM
[19] = measured here: p53 positive nuclei at 24 h, Library stock concentration: 400 uM
[20] = measured here: p53 positive nuclei at 24 h, Library stock concentration: 2 mM
[21] = measured here: p53 positive nuclei at 24 h, Library stock concentration: 3.33 mM
[22] = measured here: p53 positive nuclei at 24 h, Library stock concentration: 10 mM
[23] = measured here: cell number at 24 h, concentration not given here
[24] = measured here: cell number at 48 h, concentration not given here
[25] = measured here: p53 positive nuclei at 24 h, concentration not given here
[26] = measured here: cell number at 24 h, Library stock concentration: 46 uM
[27] = measured here: cell number at 24 h, Library stock concentration: 278 uM
[28] = measured here: cell number at 24 h, Library stock concentration: 1.67 mM
[29] = measured here: cell number at 48 h, Library stock concentration: 46 uM
[30] = measured here: cell number at 48 h, Library stock concentration: 278 uM
[31] = measured here: cell number at 48 h, Library stock concentration: 1.67 mM
[32] = Library stock concentration: 46 uM
[33] = Library stock concentration: 278 uM
[34] = Library stock concentration: 1.67 mM
[35] = measured here: p53 positive nuclei at 24 h, Library stock concentration: 46 uM
[36] = measured here: p53 positive nuclei at 24 h, Library stock concentration: 278 uM
[37] = measured here: p53 positive nuclei at 24 h, Library stock concentration: 1.67 mM

Cellular tumor antigen p53 (Homo sapiens), sequence (P04637 whole entry, looked up): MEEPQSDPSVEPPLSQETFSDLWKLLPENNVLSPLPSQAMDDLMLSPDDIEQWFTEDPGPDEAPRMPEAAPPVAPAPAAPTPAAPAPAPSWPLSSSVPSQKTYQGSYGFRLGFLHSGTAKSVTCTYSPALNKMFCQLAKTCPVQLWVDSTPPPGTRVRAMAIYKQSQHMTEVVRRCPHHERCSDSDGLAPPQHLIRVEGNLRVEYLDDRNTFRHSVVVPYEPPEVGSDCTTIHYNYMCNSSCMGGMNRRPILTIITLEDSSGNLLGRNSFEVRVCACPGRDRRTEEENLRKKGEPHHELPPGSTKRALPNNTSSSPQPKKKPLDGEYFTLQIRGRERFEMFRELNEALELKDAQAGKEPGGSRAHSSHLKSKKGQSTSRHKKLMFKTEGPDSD

With `CN1CCC(c2c(O)cc(O)c3c(=O)cc(-c4ccccc4Cl)oc23)C1CO` (centres undefined) the nuclei count, normalised [1, 3] was 103%, the nuclei count, normalised [1, 4] was 85.7% and the nuclei count, normalised [1, 5] was 35.8%. It also gave a nuclei count, normalised [1, 6] of 33.3%, a nuclei count, normalised [1, 7] of 24.1% and a nuclei count, normalised [1, 8] of 106%. For the same molecule, the nuclei count, normalised [1, 9] was 84.1%, the nuclei count, normalised [1, 10] was 23.2% and the nuclei count, normalised [1, 11] was 26.2%. For the same molecule, the nuclei count, normalised [1, 12] was 17.3%, the p53-positive nuclei, normalised [2, 13] was 0.295% (inactive) and the p53-positive nuclei, normalised [2, 14] was 16% (inactive). For the same molecule, the p53-positive nuclei, normalised [2, 15] was 66% (active), the p53-positive nuclei, normalised [2, 16] was 49.6% (inactive) and the p53-positive nuclei, normalised [2, 17] was 30.8% (inactive). It also gave a p53-positive nuclei, normalised [2, 18] of 0.32%, a p53-positive nuclei, normalised [2, 19] of 6.89% and a p53-positive nuclei, normalised [2, 20] of 3.25%. The p53-positive nuclei, normalised [2, 21] was 3.39% and the p53-positive nuclei, normalised [2, 22] was 6.32%.

`CN1CCC(c2c(O)cc(O)c3c(=O)cc(-c4ccccc4Cl)oc23)C(O)C1` (centres undefined) gave a nuclei count, normalised [1, 3] of 79.6%, a nuclei count, normalised [1, 4] of 49.2% and a nuclei count, normalised [1, 5] of 29.8%. The nuclei count, normalised [1, 7] was 27.6%, the nuclei count, normalised [1, 8] was 57.1% and the nuclei count, normalised [1, 9] was 29.5%. For the same molecule, the nuclei count, normalised [1, 10] was 16%, the nuclei count, normalised [1, 12] was 17.8% and the p53-positive nuclei, normalised [2, 13] was 5.98% (inactive). The p53-positive nuclei, normalised [2, 14] was 41.3% (inactive), the p53-positive nuclei, normalised [2, 15] was 13.9% (inactive) and the p53-positive nuclei, normalised [2, 17] was 7.27% (inactive). For the same molecule, the p53-positive nuclei, normalised [2, 18] was 1.3%, the p53-positive nuclei, normalised [2, 19] was 7.22% and the p53-positive nuclei, normalised [2, 20] was 0.675%. For the same molecule, the p53-positive nuclei, normalised [2, 22] was 0.446%.

Work on `CN1CC[C@H](c2c(O)cc(O)c3c(=O)cc(-c4ccccc4Cl)oc23)C(O)C1` (some centres undefined) yielded a nuclei count, normalised [1, 3] of 104%, a nuclei count, normalised [1, 4] of 38.3% and a nuclei count, normalised [1, 5] of 28.8%. For the same molecule, the nuclei count, normalised [1, 6] was 19.7%, the nuclei count, normalised [1, 7] was 27.3% and the nuclei count, normalised [1, 8] was 113%. For the same molecule, the nuclei count, normalised [1, 9] was 25.6%, the nuclei count, normalised [1, 10] was 21.8% and the nuclei count, normalised [1, 11] was 16%. The nuclei count, normalised [1, 12] was 20.2%, the p53-positive nuclei, normalised [2, 13] was 0.113% (inactive) and the p53-positive nuclei, normalised [2, 14] was 48.4% (inactive). For the same molecule, the p53-positive nuclei, normalised [2, 15] was 4.92% (inactive), the p53-positive nuclei, normalised [2, 16] was 8.28% (inactive) and the p53-positive nuclei, normalised [2, 17] was 4.03% (inactive). The p53-positive nuclei, normalised [2, 18] was -0.107%, the p53-positive nuclei, normalised [2, 19] was 2.03% and the p53-positive nuclei, normalised [2, 20] was 0.196%. For the same molecule, the p53-positive nuclei, normalised [2, 21] was 0.472% and the p53-positive nuclei, normalised [2, 22] was 0.419%.

With `CCCCC[C@H](O)/C=C/[C@@H]1[C@@H](C/C=C\CCCC(=O)NCC)[C@@H](O)C[C@H]1O` the nuclei count, normalised [1, 23] was 106%, the nuclei count, normalised [1, 24] was 102% and the p53-positive nuclei, normalised ([2]; concentration not given here) was 0.015% (inactive). The p53-positive nuclei, normalised [2, 25] was -0.0692%.

With `O=C(/C=C/c1cccc(C(=O)NO)c1)NO` the nuclei count, normalised [1, 23] was 114%, the nuclei count, normalised [1, 24] was 107% and the p53-positive nuclei, normalised ([2]; concentration not given here) was 0.114% (inactive). For the same molecule, the p53-positive nuclei, normalised [2, 25] was 0.124%.

Work on `O=C(C=Cc1cccc(S(=O)(=O)Nc2ccccc2)c1)NO` yielded a nuclei count, normalised [1, 3] of 108%, a nuclei count, normalised [1, 4] of 107% and a nuclei count, normalised [1, 5] of 94.6%. It also gave a nuclei count, normalised [1, 6] of 58%, a nuclei count, normalised [1, 7] of 52.5% and a nuclei count, normalised [1, 8] of 101%. The nuclei count, normalised [1, 9] was 95.8%, the nuclei count, normalised [1, 10] was 77.3% and the nuclei count, normalised [1, 11] was 40.2%. The nuclei count, normalised [1, 12] was 30.4%, the p53-positive nuclei, normalised [2, 13] was 3.46% (inactive) and the p53-positive nuclei, normalised [2, 14] was 0.535% (inactive). For the same molecule, the p53-positive nuclei, normalised [2, 15] was 5.33% (inactive), the p53-positive nuclei, normalised [2, 16] was 46% (active) and the p53-positive nuclei, normalised [2, 17] was 76% (active). The p53-positive nuclei, normalised [2, 18] was 0.856%, the p53-positive nuclei, normalised [2, 19] was 1.2% and the p53-positive nuclei, normalised [2, 20] was 10.1%. For the same molecule, the p53-positive nuclei, normalised [2, 21] was 51% and the p53-positive nuclei, normalised [2, 22] was 64.7%.

In the case of `O=S(=O)(NO)c1ccccc1`, the nuclei count, normalised [1, 23] is reported as 71.3%, the nuclei count, normalised [1, 24] is reported as 77% and the p53-positive nuclei, normalised ([2]; concentration not given here) is reported as 0.0111% (inactive). The p53-positive nuclei, normalised [2, 25] was -0.0732%.

For `CCCCCCCCc1cccc(NC(=O)C(N)COP(=O)(O)O)c1` (centres undefined), the nuclei count, normalised [1, 26] was 114%, the nuclei count, normalised [1, 27] was 118% and the nuclei count, normalised [1, 28] was 113%. The nuclei count, normalised [1, 7] was 108%, the nuclei count, normalised [1, 29] was 110% and the nuclei count, normalised [1, 30] was 108%. For the same molecule, the nuclei count, normalised [1, 31] was 107%, the nuclei count, normalised [1, 12] was 101% and the p53-positive nuclei, normalised [2, 32] was -0.108% (inactive). For the same molecule, the p53-positive nuclei, normalised [2, 33] was 0.0439% (inactive), the p53-positive nuclei, normalised [2, 34] was -0.101% (inactive) and the p53-positive nuclei, normalised [2, 17] was -0.166% (inactive). For the same molecule, the p53-positive nuclei, normalised [2, 35] was 0.0125%, the p53-positive nuclei, normalised [2, 36] was -0.0546% and the p53-positive nuclei, normalised [2, 37] was -0.0401%. It also gave a p53-positive nuclei, normalised [2, 22] of -0.218%.

With `CCCCCCCCCCCCCCCCCCCC(=O)NCCO` the nuclei count, normalised [1, 23] was 110%, the nuclei count, normalised [1, 24] was 108% and the p53-positive nuclei, normalised ([2]; concentration not given here) was -0.151% (inactive). The p53-positive nuclei, normalised [2, 25] was -0.0865%.

Molecule `CCCCc1nc2cc(C=CC(=O)NO)ccc2n1CCN(CC)CC` has a nuclei count, normalised [1, 3] of 95.3%, a nuclei count, normalised [1, 4] of 95.2% and a nuclei count, normalised [1, 5] of 78.6%. The nuclei count, normalised [1, 6] was 52.6%, the nuclei count, normalised [1, 7] was 51% and the nuclei count, normalised [1, 8] was 90.2%. It also gave a nuclei count, normalised [1, 9] of 86.3%, a nuclei count, normalised [1, 10] of 62.7% and a nuclei count, normalised [1, 11] of 28.6%. The nuclei count, normalised [1, 12] was 28.2%, the p53-positive nuclei, normalised [2, 13] was 1.67% (inactive) and the p53-positive nuclei, normalised [2, 14] was 3.58% (inactive). For the same molecule, the p53-positive nuclei, normalised [2, 15] was 17.7% (inactive), the p53-positive nuclei, normalised [2, 16] was 87.1% (active) and the p53-positive nuclei, normalised [2, 17] was 84.9% (active). For the same molecule, the p53-positive nuclei, normalised [2, 18] was 5.63%, the p53-positive nuclei, normalised [2, 19] was 7.57% and the p53-positive nuclei, normalised [2, 20] was 33.7%. The p53-positive nuclei, normalised [2, 21] was 71.3% and the p53-positive nuclei, normalised [2, 22] was 79.8%.

Molecule `CCCCCc1ccc(C=CC(=O)Nc2ccccc2C(=O)O)cc1` has a nuclei count, normalised [1, 26] of 113%, a nuclei count, normalised [1, 27] of 109% and a nuclei count, normalised [1, 28] of 111%. For the same molecule, the nuclei count, normalised [1, 7] was 109%, the nuclei count, normalised [1, 29] was 113% and the nuclei count, normalised [1, 30] was 110%. For the same molecule, the nuclei count, normalised [1, 31] was 110%, the nuclei count, normalised [1, 12] was 106% and the p53-positive nuclei, normalised [2, 32] was -0.18% (inactive). The p53-positive nuclei, normalised [2, 33] was -0.17% (inactive), the p53-positive nuclei, normalised [2, 34] was -0.244% (inactive) and the p53-positive nuclei, normalised [2, 17] was -0.204% (inactive). For the same molecule, the p53-positive nuclei, normalised [2, 35] was -0.087%, the p53-positive nuclei, normalised [2, 36] was -0.151% and the p53-positive nuclei, normalised [2, 37] was -0.151%. The p53-positive nuclei, normalised [2, 22] was -0.0182%.
